Entries with a potency or affinity are not part of this list. Unmarked numbers belong to inactive results.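 The calls were made as follows: active = cell killing whose fitted half-effect concentration is at most twice the top valid dose tested; inconclusive = flat curve with 30 to 70% killing, or a poor fit; inactive = effect in the rising direction, plus the rest.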
Test: viability loss in A549 lung cells – cell-based, ATP luminescence, cherry-pick, set 2, cytotoxicity control, dose response (AID 1053124);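 also: 0% = neutral control wells and -100% = mitoxantrone 10 µM positive control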
Conditions: ATP luminescence (CellTiter-Glo), 72 h; series mostly up to 26 µM; activity change, negative = cytotoxicity: at the top concentration

Structure (SMILES)	activity change, negative = cytotoxicity
Clc1ccccc1C1=CC(c2ccco2)n2ncnc2N1 (centres undefined)	-3.99%
CCNc1nc2nc3ccc(C)cn3c(=O)c2cc1C(=O)NCC1CCCO1 (centres undefined)	-13.3%
CCc1nc(SCC(=O)c2ccccc2)c2ccccc2n1	0.308%
N#CC1=C(N)OC2=C(C(=O)CCC2)C1c1cc2c(cc1Br)OCO2 (centres undefined)	2.47%
Cc1c(C(=O)NCc2ccc3c(c2)OCCO3)sc(=O)n1Cc1ccccc1F	-0.515%
CCOc1ccc2nc(NCCCNS(=O)(=O)c3ccc(F)cc3)c(C#N)cc2c1	7.23%
S=c1[nH]c2ccc(Cc3ccc4[nH]c(=S)[nH]c4c3)cc2[nH]1	-13.4%
C/C(=N\NC(=O)CC#N)c1cc2ccc(O)cc2oc1=O	2.81%
CCCN1CCc2c(sc(NC(=O)C3CCN(S(=O)(=O)c4cccs4)CC3)c2C(N)=O)C1	-11.7%
CSc1ccc(Cn2c(C)c(C(=O)NCc3cccc(Cl)c3)sc2=O)cc1	-3.84%
Cc1ccc(-n2c(C)cc(/C=N/NC(=O)Cn3c4ccccc4c(=O)c4ccccc43)c2C)cc1	-3.65%
COc1ccccc1/C=N/Nc1nc(C)cc(=O)[nH]1	-3.73%
COC(=O)C1=CN(C)C=C(C(=O)OC)C1c1ccccc1Cl	3.66%
COc1ccc(C2C(C#N)=C(N)Oc3cc(O)ccc32)cc1Cl (centres undefined)	-5.72%
CCOC(=O)c1c2ccc(OCC(=O)NN)cc2n2ccccc12	-10.5%
CCN(CC)c1ccc2cc(C#N)c(=O)oc2c1	-3.09%
O=c1oc2cc(O)ccc2cc1S(=O)(=O)c1ccccc1	-15%
COCCN1C=C(C(=O)OC)C(c2ccc(Cl)cc2)C(C(=O)OC)=C1	-8.61%
O=C(/C=C/c1ccccc1)C1=C(O)C(=O)N(CCO)C1c1ccc2c(c1)OCO2 (centres undefined)	-9.53%
Cc1cc2cc(CNC(=O)c3ccco3)ccc2n1C	-11%

Structure (SMILES)	activity change, negative = cytotoxicity
COc1ccc(CNC(=O)c2sc(=O)n(Cc3ccc(C)cc3)c2C)cc1OC	-9.36%
O=C(Cc1csc(-c2ccccc2)n1)NCc1ccccc1F	0.178%
O=C(c1ccc(F)cc1)C1CCN(C(=O)Nc2ccccc2Cl)CC1	2.67%
O=C(O)c1ccc(-c2ccc(/C=C3\NC(=O)N(Cc4ccc(Cl)cc4)C3=O)o2)cc1	-1.62%
COc1ccccc1C(=O)c1cc2ccc(O)cc2oc1=O	-8.31%
CCOC1=NN(c2ncc(C(F)(F)F)cc2Cl)C(=O)C1	-4.45%
COc1cc(C(=O)NCCCNc2nc3c(C)cc(C)cc3cc2C#N)cc(OC)c1OC	-4.26%
Nc1ccc2nc(-c3ccccc3)cnc2c1	-14.6%
COc1ccc(S(=O)(=O)N2CCCC2CNC(=O)C(=O)NC2CCCC2)cc1 (centres undefined)	-9.97%
CCn1c(=NC(=O)CSC(C)=O)sc2cc(OC)ccc21	-8.33%
C[C@H](NC(=O)c1nc[nH]c1C(=O)N[C@@H](Cc1ccccc1)C(=O)OC(C)(C)C)C(=O)OCc1ccccc1	-5.37%
S=C(NCC1CCCO1)N1CCN(Cc2ccccc2Cl)CC1 (centres undefined)	-0.535%
O=C(c1cccc(Cl)c1)N1CCC(=O)N(C(COCc2ccccc2)Cc2ccccc2)CC1 (centres undefined)	-0.569%
Cc1c(O)ccc2cc(S(=O)(=O)c3ccccc3)c(=O)oc12	-11.6%
CCN1C(=O)c2cccc3c(S(=O)(=O)N(C)C)ccc1c23	-14.3%
O=C(O)c1ccc(N2N=C(c3ccccc3)CC2c2ccccc2)cc1 (centres undefined)	-7.85%
COCc1cc(C)nc(SCC(=O)Oc2ccc(Cl)cc2)c1C#N	-8.18%
CC(=O)Oc1ccc(C(=O)Nc2cc(C)on2)cc1	1.55%
COc1ccccc1C1C2=C(CC(C)(C)CC2=O)N(CC(=O)O)C2=C1C(=O)CC(C)(C)C2	-3.25%
